Measured values reported in PubChem BioAssay AID1159580 (chemical genetic matrix, 2015).
“And” between values parts separate entries of the source, which are not always exact repeats. Equal values may be shown once. Out of some 5,500 compounds screened, about 2,000 (36%) were called active. About 18% were inconclusive and are not listed. Rule as the data show it: active = normalized growth mostly below about 0.91 (no sharp cut-off); inconclusive = no clear call, values can overlap the other calls; inactive = mostly above about 0.92. The list shows a part of the results.

Experiment: chemical genetic growth profiling, strain panel (AID 1159580);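 also: tested at 20 µM; growth read once vehicle control cultures reached saturation at 30 °C; 1 = growth at the plate median or of vehicle wells; lower values mean less growth of the strain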
Conditions: S. cerevisiae deletion strains, growth OD

Measured: normalized growth

COC(=O)[C@H]1[C@H]2C[C@H]3c4[nH]c5cc(OC)ccc5c4CCN3C[C@H]2C[C@@H](OC(=O)c2cc(OC)c(OC)c(OC)c2)[C@@H]1OC
inactive: locus YAL021C, strain ccr4, active compounds read low 0.989 | locus YAL026C, strain drs2, active compounds read low 1.02 | locus YAL030W, strain snc1, active compounds read low 1.01 | locus YBL061C, strain skt5, active compounds read low 1.02 | locus YBR009C, strain hhf1, active compounds read low 0.996 | locus YBR021W, strain FUR4, active compounds read low 0.998 | locus YBR023C, strain chs3, active compounds read low 1.01 | locus YBR171W, strain sec66, active compounds read low 1.02 | locus YBR229C, strain ROT2, active compounds read low 1 | locus YBR231C, strain swc5, active compounds read low 1.01 | locus YBR279W, strain paf1, active compounds read low 1.01 | locus YCL011C, strain gbp2, active compounds read low 1.01 | locus YCL016C, strain dcc1, active compounds read low 1.01 | locus YCL029C, strain bik1, active compounds read low 0.971 | locus YCL061C, strain MRC1, active compounds read low 1.01 | locus YCL069W, strain vba3, active compounds read low 1.01 | locus YCR088W, strain abp1, active compounds read low 1.01 | locus YDL005C, strain med2, active compounds read low 1.01 | locus YDL035C, strain GPR1, active compounds read low 1.05 | locus YDL040C, strain nat1, active compounds read low 1.01 | locus YDL074C, strain BRE1, active compounds read low 0.976 | locus YDL101C, strain DUN1, active compounds read low 0.986 | locus YDL185W, strain tfp1, active compounds read low 0.966 | locus YDL192W, strain arf1, active compounds read low 1.02 | locus YDR001C, strain nth1, active compounds read low 1.01 | locus YDR069C, strain doa4, active compounds read low 1 | locus YDR101C, strain arx1, active compounds read low 0.977 | locus YDR137W, strain rgp1, active compounds read low 1.03 | locus YDR159W, strain sac3, active compounds read low 1.02 | locus YDR162C, strain NBP2, active compounds read low 1.02 | locus YDR195W, strain ref2 1 | locus YDR297W, strain sur2, active compounds read low 1.01 | locus YDR318W, strain mcm21, active compounds read low 0.992 | locus YDR334W, strain swr1, active compounds read low 1.02 | locus YDR335W, strain msn5, active compounds read low 1.02 | locus YDR388W, active compounds read low 0.983 | locus YDR392W, strain spt3, active compounds read low 0.925 | locus YDR502C, strain sam2, active compounds read low 0.929 | locus YEL003W, strain gim4, active compounds read low 1.02 | locus YEL037C, strain rad23, active compounds read low 1.02 | locus YEL061C, strain CIN8 (second series), active compounds read low 1.01 | locus YEL061C, strain CIN8, active compounds read low 1 | locus YER015W, strain faa2, active compounds read low 1 | locus YER016W, strain bim1, active compounds read low 1.01 | locus YER110C, active compounds read low 0.975 | locus YER111C, strain swi4, active compounds read low 1.01 | locus YER155C, strain BEM2 (second series), active compounds read low 0.975 | locus YER155C, strain BEM2, active compounds read low 1 | locus YER167W, strain BCK2, active compounds read low 1.01 | locus YFR010W, strain ubp6, active compounds read low 1.01 | locus YGL078C, strain dbp3, active compounds read low 1.02 | locus YGL086W, strain mad1, active compounds read low 0.999 | locus YGL167C, strain pmr1, active compounds read low 1.02 | locus YGL173C, strain kem1, active compounds read low 1.02 | locus YGL227W, strain vid30, active compounds read low 1.01 | locus YGL240W, strain doc1, active compounds read low 0.997 | locus YGL248W, strain PDE1, active compounds read low 0.987 | locus YGL253W, strain hxk2, active compounds read low 1.02 | locus YGR135W, strain pre9, active compounds read low 1 | locus YGR252W, strain gcn5, active compounds read low 1.06 | locus YHR013C, strain ard1, active compounds read low 0.995 | locus YHR027C, strain rpn1, active compounds read low 1.02 | locus YHR030C, strain SLT2, active compounds read low 1.01 and 0.978 | locus YHR079C, strain IRE1 (second series), active compounds read low 0.982 | locus YHR079C, strain IRE1, active compounds read low 0.968 | locus YHR094C, strain hxt1, active compounds read low 0.993 | locus YHR129C, strain ARP1, active compounds read low 1 | locus YHR142W, strain chs7, active compounds read low 1.01 | locus YHR200W, strain rpn10, active compounds read low 0.992 | locus YIL066C, strain RNR3, active compounds read low 1.01 | locus YIL073C, strain SPO22, active compounds read low 0.923 | locus YIL125W, strain kgd1, active compounds read low 1.02 | locus YIR030C, strain dcg1, active compounds read low 0.994 | locus YJL092W, strain hpr5, active compounds read low 1.01 | locus YJL095W, strain BCK1 (second series), active compounds read low 1.01 | locus YJL095W, strain BCK1, active compounds read low 0.958 and 0.964 | locus YJL115W, strain asf1, active compounds read low 1.01 | locus YJL129C, strain trk1, active compounds read low 1 | locus YJL134W, strain LCB3, active compounds read low 0.996 | locus YJL154C, strain vps35, active compounds read low 1 | locus YJL164C, strain tpk1, active compounds read low 1 | locus YJL166W, strain qcr8, active compounds read low 0.987 | locus YJL168C, strain set2, active compounds read low 0.991 | locus YJL187C, strain SWE1 (second series), active compounds read low 0.979 | locus YJL187C, strain SWE1, active compounds read low 1.01 | locus YJR043C, strain POL32, active compounds read low 1.07 | locus YJR066W, strain TOR1, active compounds read low 0.92 | locus YJR075W, strain HOC1, active compounds read low 0.982
